# Laboratory results published in PubChem BioAssay (NCATS).
# Inconclusive results are not listed. A call without a number means that no potency is given here. Active and inactive are the calls of the source. Calls come from the whole dose curve; as a rule, active = well fitted curve in the direction sought with a large enough effect; inconclusive = small, poorly fitted or top-dose-only effect, or another doubt; inactive = no such curve, though single readings can be large; an effect the other way counts as inactive or inconclusive.
# Experiments:
# [1] = biological target: Aldehyde dehydrogenase, mitochondrial (Homo sapiens) (UniProt P05091); test: qHTS for Inhibitors of the Aldehyde Dehydrogenase Family (ALDH2) Primary screen (AID 2061308); note: nearly all actives have a fitted effect of over 55% in size
# [2] = biological target: Retinaldehyde dehydrogenase 3 (Homo sapiens) (UniProt P47895); test: qHTS for Inhibitors of the Aldehyde Dehydrogenase Family (ALDH1A3) Primary screen (AID 2061315)
Structure (SMILES),Potency [1],Potency [2]
O=C1CCCC2=C1C(c1[nH]ncc1Cl)NC(=NCCc1ccc(O)cc1)N2 (centres undefined),inactive,inactive
O=S(=O)(Nc1ccc2ccccc2c1)c1ccc(NCc2ccc(Br)cc2O)cc1,inactive,inactive
CCOc1ccc(C(=O)Nc2ccc(-c3nc4ccccc4o3)cc2)cc1[N+](=O)[O-],inactive,inactive
N#Cc1ccc(NS(=O)(=O)c2ccc(NC(=O)Cc3ccc(Cl)c(Cl)c3)cc2)cc1,inactive,inactive
COc1ccc(-c2ccc3ncnc(NCc4cccs4)c3c2)cc1,inactive,inactive
Cc1cccc(-c2ccc3ncnc(NCc4cccc(F)c4)c3c2)c1,inactive,inactive
Cc1ccc2oc(NC3=NC(c4[nH]ncc4Cl)C4=C(CCCC4=O)N3)nc2c1 (centres undefined),inactive,inactive
O=S(=O)(Cc1ccc(Cl)c(Cl)c1)Nc1nnc(-c2ccncc2)s1,inactive,inactive
COc1ccc(C(=O)Nc2ccc(-c3nc4ccccc4[nH]3)cc2)cc1OC,inactive,inactive
Cc1ccc(S(=O)(=O)Nc2cccc3ccc(C)nc23)cc1,inactive,inactive
Cc1cc(N2C(=O)c3ccccc3C2=O)no1,inactive,inactive
Fc1ccc(-c2nc(-c3ccncc3)nc3ccccc23)cc1F,inactive,inactive
COc1cccc(-c2ccc3ncnc(NCc4cc(C)cs4)c3c2)c1,inactive,inactive
CC(=O)c1ccc(N2CCN(S(=O)(=O)c3ccc4c(c3)CCCC(=O)N4)CC2)cc1,inactive,inactive
CNc1oc(-c2ccc(-c3ccccc3)cc2)nc1C#N,inactive,inactive
CCCn1c(C)nc2c(NCCCN(CCO)CCO)nc(C)nc21,inactive,inactive
CN(C)CCCNC(=O)c1ccc(-c2cnc3c(O)ccc(C(=O)O)c3c2)cc1,inactive,inactive
Cc1cnc(-c2ccccc2C(C)C)nc1N(C)Cc1ccc(-c2cccnc2)cc1,inactive,inactive
CCOc1cc(C)c(Cl)cc1S(=O)(=O)n1cnc2ccccc21,inactive,inactive
Cc1cc(C(=O)Nc2ccc(NC(=O)Cc3ccc(Cl)c(Cl)c3)cc2)no1,inactive,inactive
CN1C2CCC1CC(OC(=O)[C@H](CO)c1ccccc1)C2 (some centres undefined),inactive,inactive

Structure (SMILES),Potency [1],Potency [2]
Fc1ccc(-c2ccc(CNc3nc(-c4ccccc4C(F)(F)F)nc4ccccc34)cc2)cc1C(F)(F)F,inactive,inactive
COc1cccc(C2c3c(ncn(-c4ccccc4C(C)(C)C)c3=N)Oc3ccc4ccccc4c32)c1 (centres undefined),inactive,inactive
N#Cc1nc(Nc2cc(F)cc(F)c2)c2ncn(CCCO)c2n1,inactive,inactive
CC(=O)Nc1sc2c(c1Br)CCNC2,inactive,inactive
CC1(C(=O)O)CCCC2(C)C3CCC4CC3(CCC12)CC4(O)CO (centres undefined),inactive,inactive
N#Cc1cc(NC(=O)Nc2nnc(-c3ccncc3)s2)ccc1F,inactive,inactive
CCN(CCc1cn(C)cn1)c1ncnc2ccc(-c3ccc4c(c3)OCO4)cc12,inactive,inactive
O=S1(=O)N=C(Oc2cccc(-c3ccccc3)c2)c2ccccc21,inactive,inactive
CCCn1c(-c2ccc(F)cc2)nc2c(NCCCN3CCCCC3C)nc(C)nc21 (centres undefined),inactive,inactive
C=CCNc1oc(-c2cccc(Cl)c2)nc1C#N,inactive,inactive
COc1cccc(-c2ccc3ncnc(N(C)Cc4ccco4)c3c2)c1,inactive,inactive
O=C(Nc1ccc(Cl)c(Cl)c1)Nc1nnc(-c2ccncc2)s1,inactive,inactive
C=CC1C(OC2OC(CO)C(O)C(O)C2O)OC=C2C(=O)N3C(C(=O)O)Cc4c([nH]c5ccccc45)C3CC21 (centres undefined),inactive,inactive
Cc1nc(NCc2ccccc2)c2nc(-c3ccccc3)n(C(C)CN(C)C)c2n1 (centres undefined),inactive,inactive
O=C1CCCC2=C1C(c1ccc(Cl)cc1)N=C(Nc1nc3ccccc3o1)N2 (centres undefined),inactive,inactive
Cc1ccc(NC(=O)c2cnn3c(C)cc(C)nc23)c(C)c1,inactive,inactive
Cc1ccc(-c2cc(C(=O)Nc3ccncc3)c3ccccc3n2)cc1C,inactive,inactive
N#Cc1ccc(-c2ccc(NC(=O)c3cccs3)cn2)cc1,inactive,inactive
CN(Cc1ccccc1)C(=O)C1CCN(Cc2cccc3ccccc23)CC1,inactive,inactive
CCCCNC(=S)NCCCN(Cc1ccc(Cl)c(Cl)c1)c1ccc(Br)cn1,inactive,inactive
CC(=O)Nc1sc2c(c1-c1ccc(C)cc1)CCNC2,inactive,inactive
